# The source made the active and inactive calls.
# How the values were obtained:
# [1] = E. coli DRC41 culture turbidity changes, primary screen, E. coli filamentation inducer project, strain DRC41, OD650, 48 h (AID 1152);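 note: E. coli MC1000 strain DRC41 lacking acrAB efflux pump and sulA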; conditions: E. coli DRC41 (acrAB sulA), higher = more signal, called active from +8 up or from −8 down
# [2] = small-molecule binders of probe aLefty1, primary screen, biochemical, small-molecule microarray, 635/667 nm fluorescence (AID 1153); conditions: higher = more signal;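 note: score merges spot fluorescence with signal-to-noise ratio from the scanned slide images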
# [3] = PSAC antagonists in infected red cells, primary screen, cell-based, P. falciparum Indochina, OD700, 1 h (AID 1154); conditions: P. falciparum Indochina infected RBC osmotic lysis, higher = more signal, called active from +8 up or from −8 down
# [4] = PSAC antagonists in infected red cells, primary screen, cell-based, P. falciparum Indochina, OD700, 2 h (AID 1155);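 note: lysis reports solute entry through the parasite surface anion channel PSAC; channel blockers reduce lysis of infected cells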; conditions: P. falciparum Indochina infected erythrocytes, osmotic lysis OD700; higher = more signal, called active from +8 up or from −8 down
# [5] = osmotic lysis modulators in infected erythrocytes, primary screen, PSAC antagonist project, cell-based, P. falciparum Indochina, OD700, 3 h (AID 1156); conditions: higher = more signal, called active from +8 up or from −8 down
# [6] = PSAC antagonists in infected red cells, primary screen, cell-based, P. falciparum Indochina, OD700, 18 h (AID 1157); conditions: P. falciparum Indochina infected erythrocytes, osmotic lysis OD700, 18 h; higher = more signal, called active from +8 up or from −8 down
# [7] = modulators of S6 phosphorylation in cells, primary screen, cell-based, A549, cytoblot, luminescence, serum-stimulated (AID 1158); conditions: A549 phospho-S6 cytoblot, 5 h, higher = more signal;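 note: serum-stimulated A549 lung adenocarcinoma cells; signal is phosphorylated S6 detected by cytoblot immunostaining with HRP secondary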
# [8] = molecular target: NADPH oxidase 2 (Homo sapiens) (UniProt P04839); experiment: NOX2-dependent H2O2 signal modulators, primary screen, NOX inhibitor project, cell-based, HEK293-NOX2, PMA-stimulated, Amplex Red fluorescence (AID 1159); conditions: 45 min, higher = more signal, called active from +8 up or from −8 down; note: test concentration not given here
# NADPH oxidase 2 (Homo sapiens), sequence (P04839 whole entry, looked up): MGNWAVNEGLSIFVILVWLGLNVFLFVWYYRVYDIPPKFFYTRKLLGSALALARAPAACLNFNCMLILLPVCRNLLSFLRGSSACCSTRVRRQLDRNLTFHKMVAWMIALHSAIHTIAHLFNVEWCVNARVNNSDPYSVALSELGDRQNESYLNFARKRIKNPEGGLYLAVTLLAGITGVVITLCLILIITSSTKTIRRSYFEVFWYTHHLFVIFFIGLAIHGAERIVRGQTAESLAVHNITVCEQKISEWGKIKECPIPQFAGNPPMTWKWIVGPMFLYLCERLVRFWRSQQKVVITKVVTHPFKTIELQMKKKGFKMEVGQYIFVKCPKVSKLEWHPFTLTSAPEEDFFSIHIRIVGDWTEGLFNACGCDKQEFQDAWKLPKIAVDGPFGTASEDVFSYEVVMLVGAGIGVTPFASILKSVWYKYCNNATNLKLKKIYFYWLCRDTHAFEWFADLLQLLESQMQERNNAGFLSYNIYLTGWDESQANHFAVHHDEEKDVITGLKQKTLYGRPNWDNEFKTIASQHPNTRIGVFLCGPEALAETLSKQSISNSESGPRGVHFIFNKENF
# [9] = molecular target: NADPH oxidase 4 (Homo sapiens) (UniProt Q9NPH5); experiment: NOX4-dependent H2O2 signal modulators, primary screen, NOX inhibitor project, cell-based, HEK293-NOX4, tetracycline-induced, Amplex Red fluorescence (AID 1160); conditions: 45 min, higher = more signal, called active from +8 up or from −8 down
# NADPH oxidase 4 (Homo sapiens), sequence (Q9NPH5 whole entry, looked up): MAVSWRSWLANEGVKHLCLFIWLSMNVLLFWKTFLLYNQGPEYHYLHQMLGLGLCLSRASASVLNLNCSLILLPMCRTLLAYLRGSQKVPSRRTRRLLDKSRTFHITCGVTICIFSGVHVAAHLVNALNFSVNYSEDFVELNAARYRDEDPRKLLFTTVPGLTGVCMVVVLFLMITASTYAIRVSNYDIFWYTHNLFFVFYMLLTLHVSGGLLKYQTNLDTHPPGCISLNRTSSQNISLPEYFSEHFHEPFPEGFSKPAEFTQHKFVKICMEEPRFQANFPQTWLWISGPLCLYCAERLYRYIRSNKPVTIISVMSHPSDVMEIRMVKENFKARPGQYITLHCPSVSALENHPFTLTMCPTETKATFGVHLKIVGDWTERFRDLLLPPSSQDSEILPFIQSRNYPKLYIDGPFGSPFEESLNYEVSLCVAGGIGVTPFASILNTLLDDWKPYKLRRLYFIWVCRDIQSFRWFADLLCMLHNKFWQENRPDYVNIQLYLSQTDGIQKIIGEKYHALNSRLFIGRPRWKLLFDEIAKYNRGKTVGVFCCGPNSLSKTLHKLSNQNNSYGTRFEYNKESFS
# [10] = molecular target: NADPH oxidase 5 (Homo sapiens) (UniProt Q96PH1); experiment: NOX5-dependent H2O2 signal modulators, primary screen, NOX inhibitor project, cell-based, HEK293-NOX5, Amplex Red fluorescence (AID 1161); conditions: HEK293-NOX5, ionomycin, 45 min, higher = more signal
# NADPH oxidase 5 (Homo sapiens), sequence (Q96PH1 whole entry, looked up): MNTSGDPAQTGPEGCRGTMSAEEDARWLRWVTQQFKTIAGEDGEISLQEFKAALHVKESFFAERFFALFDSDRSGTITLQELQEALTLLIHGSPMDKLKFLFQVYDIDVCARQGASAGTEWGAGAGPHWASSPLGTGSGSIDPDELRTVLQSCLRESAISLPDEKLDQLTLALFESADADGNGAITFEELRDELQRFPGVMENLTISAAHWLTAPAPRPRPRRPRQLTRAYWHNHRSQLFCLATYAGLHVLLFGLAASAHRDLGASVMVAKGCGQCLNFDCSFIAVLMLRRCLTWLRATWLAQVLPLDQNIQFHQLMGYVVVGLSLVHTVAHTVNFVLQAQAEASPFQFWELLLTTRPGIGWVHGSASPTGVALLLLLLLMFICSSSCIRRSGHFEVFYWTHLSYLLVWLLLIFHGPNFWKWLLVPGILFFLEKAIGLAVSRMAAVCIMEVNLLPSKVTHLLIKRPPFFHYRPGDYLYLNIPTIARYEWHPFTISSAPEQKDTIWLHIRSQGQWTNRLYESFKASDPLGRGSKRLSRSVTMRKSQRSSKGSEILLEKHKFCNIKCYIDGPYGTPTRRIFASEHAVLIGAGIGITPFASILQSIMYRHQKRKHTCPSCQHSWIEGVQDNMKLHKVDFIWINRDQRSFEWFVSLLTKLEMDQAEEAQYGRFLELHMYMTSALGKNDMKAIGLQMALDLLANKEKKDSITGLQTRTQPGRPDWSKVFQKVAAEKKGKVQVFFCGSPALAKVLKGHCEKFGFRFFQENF
SMILES,z-score [1],composite z-score [2],z-score [3],z-score [4],z-score [5],z-score [6],z-score [7],z-score [8],z-score [9],z-score [10]
Cc1ccccc1C(O)C1C=CC2C(=O)N(C)C(=O)C2N1Nc1ccc([N+](=O)[O-])cc1[N+](=O)[O-] (stereo not given),-1.68 (inactive),0.591,4.34 (inactive),1.7 (inactive),1.06 (inactive),0.95 (inactive),-1.32,-0.824 (inactive),-1.23 (inactive),0.487
COC(=O)C(CC#Cc1ccc2c(c1)[C@]1(C(=O)N2)[C@H](c2ccc(OCCO)cc2)N2[C@H](c3ccccc3)[C@H](c3ccccc3)OC(=O)[C@H]2[C@@H]1C(=O)O)C(=O)OC,1.55 (inactive),0.685,4.99 (inactive),0.441 (inactive),1.17 (inactive),-0.121 (inactive),0.641,1.18 (inactive),0.0107 (inactive),0.918
COc1ccc(CCNC(=O)[C@@H]2c3ccccc3C(=O)N(Cc3ccccc3)[C@H]2c2ccc(CO)cc2)cc1,1.81 (inactive),0.436,3.59 (inactive),-0.275 (inactive),0.504 (inactive),-0.508 (inactive),1.89,-6.18 (inactive),-0.909 (inactive),-4.52
O=C1NC(=O)C2C1C=CC(C(O)c1ccc(-c3ccccc3)s1)N2Nc1ccccn1 (stereo not given),-0.513 (inactive),0.114,2.41 (inactive),1.14 (inactive),0.216 (inactive),1.02 (inactive),-0.697,-1.09 (inactive),-2.3 (inactive),-1.44
CC(C)(C)OC(=O)CC[C@]1(C(=O)N2CCCCC2)N=C(c2ccc(OCCCO)cc2)O[C@H]1c1ccccc1CN=[N+]=[N-],2.54 (inactive),1.66,21.9 (active),4.95 (inactive),0.768 (inactive),0.158 (inactive),1.89,-0.683 (inactive),1.56 (inactive),0.95
CCCC[C@H]1OB(O)C[C@H]2C1=C(COc1ccccc1)Cn1c(=O)n(-c3ccccc3)c(=O)n12,0.4 (inactive),-0.06,2.14 (inactive),0.0541 (inactive),0.722 (inactive),0.0113 (inactive),0.279,-0.281 (inactive),-0.216 (inactive),0.779
Cc1ccc(S[C@]2(C(=O)O)CC(=O)N(C3CCCCC3)[C@@H]2c2ccc(CO)cc2)cc1,0.858 (inactive),-0.672,2.06 (inactive),0.0744 (inactive),0.854 (inactive),0.0854 (inactive),-0.158,1.09 (inactive),0.585 (inactive),0.763
O=C1c2ccccc2C(=O)C2CC([C@H]3Oc4ccccc4S(=O)(=O)N4CCC[C@@H]34)=CCC12 (stereo not given in full),1.03 (inactive),-0.196,8 (inactive),1.12 (inactive),-0.0247 (inactive),0.696 (inactive),0.127,0.5 (inactive),-3.1 (inactive),-0.779
C=C(COC)/C(=C/C[C@@H](OC(=O)c1ccncc1)c1cccc(OCCO)c1)c1cc(C(=O)OC)ccc1OC,0.701 (inactive),0.0698,8.82 (active),4.64 (inactive),-3.3 (inactive),1.53 (inactive),-0.88,-3.02 (inactive),-0.817 (inactive),-1.23
COC(=O)[C@@]1(Cc2ccc(OC)cc2)[C@H]2c3cc(C(=O)N(C)C)n(Cc4cc(C)n(C)n4)c3C[C@H]2CN1C(=O)c1ccccc1,-1.82 (inactive),0.396,2.11 (inactive),0.498 (inactive),1.45 (inactive),0.544 (inactive),0.355,0.27 (inactive),-1.52 (inactive),-3.56
O=C1N(CCS(=O)(=O)c2ccccc2)Cc2ccccc2C[C@@]12COC(c1ccc(OCCCO)cc1)=N2,-2.34 (inactive),0.153,25.9 (active),15.1 (active),4.23 (inactive),2.14 (inactive),-0.0579,-5.26 (inactive),-0.159 (inactive),-3.16
COC(=O)[C@]1(Cc2ccccc2N=[N+]=[N-])N=C(c2ccc(OCCCO)cc2)O[C@@H]1c1ccccc1,0.738 (inactive),-0.111,28.2 (active),27.2 (active),1.06 (inactive),7.41 (inactive),0.777,-1.49 (inactive),-0.013 (inactive),-1.12
CCCNC(=O)[C@@]1(Sc2ccc(C)cc2)CC(=O)N(Cc2ccccc2)[C@@H]1c1ccc(CO)cc1I,-0.383 (inactive),-0.0573,6.23 (inactive),0.815 (inactive),-0.713 (inactive),0.206 (inactive),-0.374,1.04 (inactive),-1.94 (inactive),1.79

# — PubChem BioAssay
